Results: PubChem BioAssay AID1159580 (chemical genetic matrix, 2015)
Where “and” joins values, the source holds several entries; their conditions need not be identical. Equal values may be shown once. Hit rate of the full screen: of about 5,500 compounds, about 2,000 (36%) were called active. About 18% were inconclusive and are not listed. No stated cut-off is given here; in the data, active means normalized growth mostly below about 0.91 (no sharp cut-off); inconclusive means no clear call, values can overlap the other calls; inactive means mostly above about 0.92. The list shows a part of the results.

Test: chemical genetic growth profiling, strain panel (AID 1159580);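 further: tested at 20 µM; growth read once vehicle control cultures reached saturation at 30 °C; 1 = growth at the plate median or of vehicle wells; lower values mean less growth of the strain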
Settings: S. cerevisiae deletion strains, growth OD

Measured: normalized growth

C[N+]1(C)C2CC(OC(=O)[C@@H](CO)c3ccccc3)CC1C1OC12 (some centres not stated)
inactive: locus YAL021C, strain ccr4, hits give low values 0.987 | locus YAL026C, strain drs2, hits give low values 0.999 | locus YAL030W, strain snc1, hits give low values 0.968 | locus YBL061C, strain skt5, hits give low values 0.98 | locus YBR009C, strain hhf1, hits give low values 0.955 | locus YBR021W, strain FUR4, hits give low values 1.04 | locus YBR023C, strain chs3, hits give low values 0.958 | locus YBR171W, strain sec66, hits give low values 0.951 | locus YBR229C, strain ROT2, hits give low values 1.01 | locus YBR231C, strain swc5, hits give low values 0.982 | locus YBR279W, strain paf1, hits give low values 0.986 | locus YCL011C, strain gbp2, hits give low values 0.923 | locus YCL016C, strain dcc1, hits give low values 0.932 | locus YCL029C, strain bik1, hits give low values 1 | locus YCL061C, strain MRC1, hits give low values 0.977 | locus YCL069W, strain vba3, hits give low values 0.974 | locus YCR088W, strain abp1, hits give low values 0.989 | locus YDL005C, strain med2, hits give low values 0.989 | locus YDL035C, strain GPR1, hits give low values 1.02 | locus YDL040C, strain nat1, hits give low values 0.994 | locus YDL074C, strain BRE1, hits give low values 1.05 | locus YDL101C, strain DUN1, hits give low values 1.01 | locus YDL185W, strain tfp1, hits give low values 1.01 | locus YDL192W, strain arf1, hits give low values 1.03 | locus YDR001C, strain nth1, hits give low values 0.975 | locus YDR069C, strain doa4, hits give low values 0.977 | locus YDR101C, strain arx1, hits give low values 0.99 | locus YDR137W, strain rgp1, hits give low values 0.924 | locus YDR159W, strain sac3, hits give low values 1 | locus YDR162C, strain NBP2, hits give low values 1.02 | locus YDR195W, strain ref2 1.01 | locus YDR297W, strain sur2, hits give low values 0.976 | locus YDR318W, strain mcm21, hits give low values 1.03 | locus YDR334W, strain swr1, hits give low values 0.933 | locus YDR335W, strain msn5, hits give low values 0.968 | locus YDR388W, hits give low values 1.01 | locus YDR392W, strain spt3, hits give low values 0.934 | locus YDR502C, strain sam2, hits give low values 1.03 | locus YEL003W, strain gim4, hits give low values 0.996 | locus YEL037C, strain rad23, hits give low values 0.982 | locus YEL061C, strain CIN8 (second series), hits give low values 0.98 | locus YEL061C, strain CIN8, hits give low values 1.05 | locus YER015W, strain faa2, hits give low values 0.986 | locus YER016W, strain bim1, hits give low values 0.997 | locus YER110C, hits give low values 1.02 | locus YER111C, strain swi4, hits give low values 0.985 | locus YER155C, strain BEM2 (second series), hits give low values 1.02 | locus YER155C, strain BEM2, hits give low values 1.01 | locus YER167W, strain BCK2, hits give low values 1.03 | locus YFR010W, strain ubp6, hits give low values 0.978 | locus YGL078C, strain dbp3, hits give low values 1.01 | locus YGL086W, strain mad1, hits give low values 1 | locus YGL167C, strain pmr1, hits give low values 0.964 | locus YGL173C, strain kem1, hits give low values 0.969 | locus YGL227W, strain vid30, hits give low values 0.978 | locus YGL240W, strain doc1, hits give low values 1 | locus YGL248W, strain PDE1, hits give low values 1.01 | locus YGL253W, strain hxk2, hits give low values 0.97 | locus YGR135W, strain pre9, hits give low values 1.06 | locus YGR229C, strain SMI1, hits give low values 1.05 | locus YGR252W, strain gcn5, hits give low values 1.05 | locus YHR013C, strain ard1, hits give low values 0.957 | locus YHR027C, strain rpn1, hits give low values 0.957 | locus YHR030C, strain SLT2, hits give low values 1.02 and 1.03 | locus YHR079C, strain IRE1 (second series), hits give low values 1.02 | locus YHR079C, strain IRE1, hits give low values 1.03 | locus YHR094C, strain hxt1, hits give low values 1.01 | locus YHR129C, strain ARP1, hits give low values 1.01 | locus YHR142W, strain chs7, hits give low values 0.916 | locus YHR200W, strain rpn10, hits give low values 1.02 | locus YIL066C, strain RNR3, hits give low values 1.01 | locus YIL073C, strain SPO22, hits give low values 1.07 | locus YIL125W, strain kgd1, hits give low values 1.01 | locus YIR030C, strain dcg1, hits give low values 1.02 | locus YJL092W, strain hpr5, hits give low values 0.969 | locus YJL095W, strain BCK1 (second series), hits give low values 0.974 | locus YJL095W, strain BCK1, hits give low values 1.02 and 1.01 | locus YJL115W, strain asf1, hits give low values 0.958 | locus YJL129C, strain trk1, hits give low values 0.976 | locus YJL134W, strain LCB3, hits give low values 1 | locus YJL154C, strain vps35, hits give low values 0.975 | locus YJL164C, strain tpk1, hits give low values 1 | locus YJL166W, strain qcr8, hits give low values 0.959 | locus YJL168C, strain set2, hits give low values 1.01 | locus YJL187C, strain SWE1 (second series), hits give low values 1.01 | locus YJL187C, strain SWE1, hits give low values 0.976 | locus YJR043C, strain POL32, hits give low values 1.02
